# Measurements taken from publication PMC11006913.
# Numbering of substitutions follows the chain as printed.
# What was measured:
# Test in all cases: PBM; 200 nM protein, PBS
# Details in all cases: dsDNA, one strand shown
# HESX1 [1] = target: HESX1 (Homo sapiens, UniProt Q9UBX0 95-180, R165K)
# PAX4 [2] = target: T1, PAX4 (Homo sapiens, UniProt O43316 9-242, R200K)
# T1 sequence: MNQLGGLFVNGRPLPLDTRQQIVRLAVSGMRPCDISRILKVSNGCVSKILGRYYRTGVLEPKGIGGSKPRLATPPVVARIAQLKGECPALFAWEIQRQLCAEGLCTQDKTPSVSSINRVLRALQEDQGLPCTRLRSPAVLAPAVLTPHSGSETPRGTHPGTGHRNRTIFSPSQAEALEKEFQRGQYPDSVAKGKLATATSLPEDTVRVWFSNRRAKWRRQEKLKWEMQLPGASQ
# PRRX1 [3] = target: PRRX1 (Homo sapiens, UniProt P54821 80-166, F113S)
# PAX4 [4] = target: T2, PAX4 (Homo sapiens, UniProt O43316 9-242)
# T2 sequence: T1 sequence with K192R
# HESX1 [5] = target: HESX1 (Homo sapiens, UniProt Q9UBX0 95-180)
# PAX4 [6] = target: T3, PAX4 (Homo sapiens, UniProt O43316 9-242, R200Q)
# T3 sequence: T1 sequence with K192Q
# PAX4 [7] = target: T4, PAX4 (Homo sapiens, UniProt O43316 9-242, F177V)
# T4 sequence: T1 sequence with F169V, K192R
# PAX4 [8] = target: T5, PAX4 (Homo sapiens, UniProt O43316 9-242, F177Y)
# T5 sequence: T1 sequence with F169Y, K192R
# HESX1 [9] = target: HESX1 (Homo sapiens, UniProt Q9UBX0 95-180, R109Q)
# VAX1 [10] = target: VAX1 (Homo sapiens, UniProt Q5SQQ9 86-172)
# HESX1 [11] = target: HESX1 (Homo sapiens, UniProt Q9UBX0 95-180, P111T)
# HESX1 [12] = target: HESX1 (Homo sapiens, UniProt Q9UBX0 95-180, F115L)
# VAX1 [13] = target: VAX1 (Homo sapiens, UniProt Q5SQQ9 86-172, T142I)
# PAX4 [14] = target: T6, PAX4 (Homo sapiens, UniProt O43316 9-242, R227W)
# T6 sequence: T1 sequence with K192R, R219W
# PRRX1 [15] = target: PRRX1 (Homo sapiens, UniProt P54821 80-166)
# VAX1 [16] = target: VAX1 (Homo sapiens, UniProt Q5SQQ9 86-172, K157R)
# HOXA2 [17] = target: HOXA2 (Homo sapiens, UniProt O43364 129-215, R185T)
# HOXA2 [18] = target: HOXA2 (Homo sapiens, UniProt O43364 129-215, R185K)
# PROP1 [19] = target: PROP1 (Homo sapiens, UniProt O75360 56-141)
# PROP1 [20] = target: PROP1 (Homo sapiens, UniProt O75360 56-141, R99H)
# PROP1 [21] = target: PROP1 (Homo sapiens, UniProt O75360 56-141, F88S)
# HOXA2 [22] = target: HOXA2 (Homo sapiens, UniProt O43364 129-215, Y150S)
# HOXA2 [23] = target: HOXA2 (Homo sapiens, UniProt O43364 129-215)
# HOXA7 [24] = target: HOXA7 (Homo sapiens, UniProt P31268 116-202)
# HOXA7 [25] = target: HOXA7 (Homo sapiens, UniProt P31268 116-202, W177C)
# MSX2 [26] = target: MSX2 (Homo sapiens, UniProt P35548 130-214, R199I)
# ALX1 [27] = target: ALX1 (Homo sapiens, UniProt Q15699 118-204, L144V)
# ALX1 [28] = target: ALX1 (Homo sapiens, UniProt Q15699 118-204, L144R)
# MSX2 [29] = target: MSX2 (Homo sapiens, UniProt P35548 130-214)
# ALX3 = ALX3 (Homo sapiens, UniProt O95076 139-225, L168V)
# MSX2 [30] = target: MSX2 (Homo sapiens, UniProt P35548 130-214, F161Y)
# ALX1 [31] = target: ALX1 (Homo sapiens, UniProt Q15699 118-204)
# ALX4 [32] = target: ALX4 (Homo sapiens, UniProt Q9H161 200-286)
# ALX4 [33] = target: ALX4 (Homo sapiens, UniProt Q9H161 200-286, Q225E)
# ALX4 (Homo sapiens, UniProt Q9H161 200-286, Q225E), sequence (Q9H161 200-286 Q225E): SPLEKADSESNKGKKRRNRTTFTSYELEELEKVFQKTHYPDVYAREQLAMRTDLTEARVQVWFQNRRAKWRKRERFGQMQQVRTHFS
# HESX1 (Homo sapiens, UniProt Q9UBX0 95-180, R165K), sequence (Q9UBX0 95-180 R165K): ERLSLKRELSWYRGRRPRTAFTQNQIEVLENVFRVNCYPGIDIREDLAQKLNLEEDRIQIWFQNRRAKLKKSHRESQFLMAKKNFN
# HESX1 (Homo sapiens, UniProt Q9UBX0 95-180, F115L), sequence (Q9UBX0 95-180 F115L): as the sequence (Q9UBX0 95-180 R165K) above, with F21L, K71R counted along it
# HESX1 (Homo sapiens, UniProt Q9UBX0 95-180), sequence (Q9UBX0 95-180): as the sequence (Q9UBX0 95-180 R165K) above, with K71R counted along it
# HESX1 (Homo sapiens, UniProt Q9UBX0 95-180, P111T), sequence (Q9UBX0 95-180 P111T): as the sequence (Q9UBX0 95-180 R165K) above, with P17T, K71R counted along it
# HESX1 (Homo sapiens, UniProt Q9UBX0 95-180, R109Q), sequence (Q9UBX0 95-180 R109Q): as the sequence (Q9UBX0 95-180 R165K) above, with R15Q, K71R counted along it
# PROP1 (Homo sapiens, UniProt O75360 56-141, F88S), sequence (O75360 56-141 F88S): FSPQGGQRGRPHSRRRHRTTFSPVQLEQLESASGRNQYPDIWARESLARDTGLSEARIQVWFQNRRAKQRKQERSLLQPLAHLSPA
# PRRX1 (Homo sapiens, UniProt P54821 80-166), sequence (P54821 80-166): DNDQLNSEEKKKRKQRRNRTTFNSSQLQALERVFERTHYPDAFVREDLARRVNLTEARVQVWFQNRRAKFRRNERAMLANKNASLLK
# PROP1 (Homo sapiens, UniProt O75360 56-141), sequence (O75360 56-141): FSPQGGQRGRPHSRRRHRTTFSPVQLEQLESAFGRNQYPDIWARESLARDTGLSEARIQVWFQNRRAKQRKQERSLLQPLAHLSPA
# PRRX1 (Homo sapiens, UniProt P54821 80-166, F113S), sequence (P54821 80-166 F113S): as the sequence (P54821 80-166) above, with F34S counted along it
# PROP1 (Homo sapiens, UniProt O75360 56-141, R99H), sequence (O75360 56-141 R99H): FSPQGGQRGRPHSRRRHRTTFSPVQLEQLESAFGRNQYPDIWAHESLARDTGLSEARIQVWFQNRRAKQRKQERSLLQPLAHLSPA
# HOXA2 (Homo sapiens, UniProt O43364 129-215, R185K), sequence (O43364 129-215 R185K): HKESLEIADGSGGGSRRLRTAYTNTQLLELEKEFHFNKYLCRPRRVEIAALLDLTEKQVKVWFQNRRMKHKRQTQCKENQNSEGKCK
# HOXA2 (Homo sapiens, UniProt O43364 129-215, R185T), sequence (O43364 129-215 R185T): as the sequence (O43364 129-215 R185K) above, with K57T counted along it
# ALX4 (Homo sapiens, UniProt Q9H161 200-286), sequence (Q9H161 200-286): as the sequence (Q9H161 200-286 Q225E) above, with E26Q counted along it
# VAX1 (Homo sapiens, UniProt Q5SQQ9 86-172), sequence (Q5SQQ9 86-172): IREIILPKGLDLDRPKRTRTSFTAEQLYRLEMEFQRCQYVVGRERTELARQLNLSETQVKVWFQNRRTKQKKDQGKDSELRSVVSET
# VAX1 (Homo sapiens, UniProt Q5SQQ9 86-172, K157R), sequence (Q5SQQ9 86-172 K157R): as the sequence (Q5SQQ9 86-172) above, with K72R counted along it
# HOXA2 (Homo sapiens, UniProt O43364 129-215), sequence (O43364 129-215): as the sequence (O43364 129-215 R185K) above, with K57R counted along it
# MSX2 (Homo sapiens, UniProt P35548 130-214), sequence (P35548 130-214): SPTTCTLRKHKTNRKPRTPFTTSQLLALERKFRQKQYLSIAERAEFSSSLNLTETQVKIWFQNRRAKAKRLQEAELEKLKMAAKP
# ALX1 (Homo sapiens, UniProt Q15699 118-204), sequence (Q15699 118-204): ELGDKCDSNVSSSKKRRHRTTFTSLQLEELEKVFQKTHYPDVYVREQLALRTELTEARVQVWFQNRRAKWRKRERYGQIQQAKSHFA
# HOXA7 (Homo sapiens, UniProt P31268 116-202), sequence (P31268 116-202): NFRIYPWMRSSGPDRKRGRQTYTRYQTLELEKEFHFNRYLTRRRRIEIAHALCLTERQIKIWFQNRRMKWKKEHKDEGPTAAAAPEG
# HOXA2 (Homo sapiens, UniProt O43364 129-215, Y150S), sequence (O43364 129-215 Y150S): as the sequence (O43364 129-215 R185K) above, with Y22S, K57R counted along it
# ALX3, sequence (O95076 139-225 L168V): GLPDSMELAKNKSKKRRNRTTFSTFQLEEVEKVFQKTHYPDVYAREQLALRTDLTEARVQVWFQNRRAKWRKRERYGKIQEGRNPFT
# VAX1 (Homo sapiens, UniProt Q5SQQ9 86-172, T142I), sequence (Q5SQQ9 86-172 T142I): as the sequence (Q5SQQ9 86-172) above, with T57I counted along it
# MSX2 (Homo sapiens, UniProt P35548 130-214, F161Y), sequence (P35548 130-214 F161Y): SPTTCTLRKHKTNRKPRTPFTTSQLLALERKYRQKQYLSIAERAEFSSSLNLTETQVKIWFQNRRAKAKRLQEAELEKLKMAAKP
# ALX1 (Homo sapiens, UniProt Q15699 118-204, L144V), sequence (Q15699 118-204 L144V): as the sequence (Q15699 118-204) above, with L27V counted along it
# ALX1 (Homo sapiens, UniProt Q15699 118-204, L144R), sequence (Q15699 118-204 L144R): as the sequence (Q15699 118-204) above, with L27R counted along it
# HOXA7 (Homo sapiens, UniProt P31268 116-202, W177C), sequence (P31268 116-202 W177C): as the sequence (P31268 116-202) above, with W62C counted along it
# MSX2 (Homo sapiens, UniProt P35548 130-214, R199I), sequence (P35548 130-214 R199I): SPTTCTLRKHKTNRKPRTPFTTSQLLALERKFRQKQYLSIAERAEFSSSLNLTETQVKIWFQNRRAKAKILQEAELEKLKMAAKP
sequence,measurement,setting,value
GCCGGCGA,binding signal,HESX1 [1],"6.47 upbm affinity estimate (log intensity, higher = more binding, comparable within an allelic series)"
same,binding signal,PAX4 [2],"9.18 upbm affinity estimate (log intensity, higher = more binding, comparable within an allelic series)"
same,binding signal,PRRX1 [3],"9.26 upbm affinity estimate (log intensity, higher = more binding, comparable within an allelic series)"
same,binding signal,PAX4 [4],"9.12 upbm affinity estimate (log intensity, higher = more binding, comparable within an allelic series)"
same,binding signal,HESX1 [5],"6.42 upbm affinity estimate (log intensity, higher = more binding, comparable within an allelic series)"
same,binding signal,PAX4 [6],"9.11 upbm affinity estimate (log intensity, higher = more binding, comparable within an allelic series)"
same,binding signal,PAX4 [7],"9.13 upbm affinity estimate (log intensity, higher = more binding, comparable within an allelic series)"
same,binding signal,PAX4 [8],"9.03 upbm affinity estimate (log intensity, higher = more binding, comparable within an allelic series)"
same,binding signal,HESX1 [9],"6.45 upbm affinity estimate (log intensity, higher = more binding, comparable within an allelic series)"
same,binding signal,VAX1 [10],"6.87 upbm affinity estimate (log intensity, higher = more binding, comparable within an allelic series)"
same,binding signal,HESX1 [11],"6.41 upbm affinity estimate (log intensity, higher = more binding, comparable within an allelic series)"
same,binding signal,HESX1 [12],"6.43 upbm affinity estimate (log intensity, higher = more binding, comparable within an allelic series)"
same,binding signal,VAX1 [13],"7.22 upbm affinity estimate (log intensity, higher = more binding, comparable within an allelic series)"
same,binding signal,PAX4 [14],"9.19 upbm affinity estimate (log intensity, higher = more binding, comparable within an allelic series)"
same,binding signal,PRRX1 [15],"9.42 upbm affinity estimate (log intensity, higher = more binding, comparable within an allelic series)"
same,binding signal,VAX1 [16],"7.26 upbm affinity estimate (log intensity, higher = more binding, comparable within an allelic series)"
CCGAGGCC,binding signal,HESX1 [1],"6.48 upbm affinity estimate (log intensity, higher = more binding, comparable within an allelic series)"
same,binding signal,HESX1 [5],"6.46 upbm affinity estimate (log intensity, higher = more binding, comparable within an allelic series)"
same,binding signal,HOXA2 [17],"7.28 upbm affinity estimate (log intensity, higher = more binding, comparable within an allelic series)"
same,binding signal,HOXA2 [18],"10.4 upbm affinity estimate (log intensity, higher = more binding, comparable within an allelic series)"
same,binding signal,PROP1 [19],"6.73 upbm affinity estimate (log intensity, higher = more binding, comparable within an allelic series)"
same,binding signal,HESX1 [9],"6.41 upbm affinity estimate (log intensity, higher = more binding, comparable within an allelic series)"
same,binding signal,PROP1 [20],"6.78 upbm affinity estimate (log intensity, higher = more binding, comparable within an allelic series)"
same,binding signal,HESX1 [11],"6.44 upbm affinity estimate (log intensity, higher = more binding, comparable within an allelic series)"
same,binding signal,PROP1 [21],"6.47 upbm affinity estimate (log intensity, higher = more binding, comparable within an allelic series)"
same,binding signal,HESX1 [12],"6.42 upbm affinity estimate (log intensity, higher = more binding, comparable within an allelic series)"
same,binding signal,HOXA2 [22],"10.4 upbm affinity estimate (log intensity, higher = more binding, comparable within an allelic series)"
same,binding signal,HOXA2 [23],"7.27 upbm affinity estimate (log intensity, higher = more binding, comparable within an allelic series)"
AGCTGCCT,binding signal,HESX1 [1],"6.48 upbm affinity estimate (log intensity, higher = more binding, comparable within an allelic series)"
same,binding signal,HOXA7 [24],"8.26 upbm affinity estimate (log intensity, higher = more binding, comparable within an allelic series)"
same,binding signal,HESX1 [5],"6.48 upbm affinity estimate (log intensity, higher = more binding, comparable within an allelic series)"
same,binding signal,HESX1 [9],"6.53 upbm affinity estimate (log intensity, higher = more binding, comparable within an allelic series)"
same,binding signal,HESX1 [11],"6.48 upbm affinity estimate (log intensity, higher = more binding, comparable within an allelic series)"
same,binding signal,HESX1 [12],"6.43 upbm affinity estimate (log intensity, higher = more binding, comparable within an allelic series)"
same,binding signal,HOXA7 [25],"8.25 upbm affinity estimate (log intensity, higher = more binding, comparable within an allelic series)"
AATTATCA,binding signal,HESX1 [1],"11.4 upbm affinity estimate (log intensity, higher = more binding, comparable within an allelic series)"
same,binding signal,PRRX1 [3],"11.2 upbm affinity estimate (log intensity, higher = more binding, comparable within an allelic series)"
same,binding signal,HESX1 [5],"11.5 upbm affinity estimate (log intensity, higher = more binding, comparable within an allelic series)"
same,binding signal,MSX2 [26],"12.3 upbm affinity estimate (log intensity, higher = more binding, comparable within an allelic series)"
same,binding signal,ALX1 [27],"11.3 upbm affinity estimate (log intensity, higher = more binding, comparable within an allelic series)"
same,binding signal,ALX1 [28],"11.1 upbm affinity estimate (log intensity, higher = more binding, comparable within an allelic series)"
same,binding signal,MSX2 [29],"13.3 upbm affinity estimate (log intensity, higher = more binding, comparable within an allelic series)"
same,binding signal,PAX4 [8],"10.9 upbm affinity estimate (log intensity, higher = more binding, comparable within an allelic series)"
same,binding signal,PROP1 [19],"11 upbm affinity estimate (log intensity, higher = more binding, comparable within an allelic series)"
same,binding signal,HESX1 [9],"8.56 upbm affinity estimate (log intensity, higher = more binding, comparable within an allelic series)"
same,binding signal,PROP1 [20],"10.6 upbm affinity estimate (log intensity, higher = more binding, comparable within an allelic series)"
same,binding signal,HESX1 [11],"10.1 upbm affinity estimate (log intensity, higher = more binding, comparable within an allelic series)"
same,binding signal,ALX3,"9.73 upbm affinity estimate (log intensity, higher = more binding, comparable within an allelic series)"
same,binding signal,PROP1 [21],"7.71 upbm affinity estimate (log intensity, higher = more binding, comparable within an allelic series)"
same,binding signal,MSX2 [30],"13 upbm affinity estimate (log intensity, higher = more binding, comparable within an allelic series)"
same,binding signal,HESX1 [12],"7.79 upbm affinity estimate (log intensity, higher = more binding, comparable within an allelic series)"
same,binding signal,ALX1 [31],"12 upbm affinity estimate (log intensity, higher = more binding, comparable within an allelic series)"
same,binding signal,PRRX1 [15],"13.3 upbm affinity estimate (log intensity, higher = more binding, comparable within an allelic series)"
AGGTACCT,binding signal,HESX1 [1],"6.5 upbm affinity estimate (log intensity, higher = more binding, comparable within an allelic series)"
same,binding signal,ALX4 [32],"8.17 upbm affinity estimate (log intensity, higher = more binding, comparable within an allelic series)"
same,binding signal,ALX4 [33],"8.34 upbm affinity estimate (log intensity, higher = more binding, comparable within an allelic series)"
same,binding signal,HESX1 [5],"6.5 upbm affinity estimate (log intensity, higher = more binding, comparable within an allelic series)"
same,binding signal,HESX1 [9],"6.6 upbm affinity estimate (log intensity, higher = more binding, comparable within an allelic series)"
same,binding signal,HESX1 [11],"6.54 upbm affinity estimate (log intensity, higher = more binding, comparable within an allelic series)"
same,binding signal,HESX1 [12],"6.63 upbm affinity estimate (log intensity, higher = more binding, comparable within an allelic series)"
